BAZ2B block – BAZ2B (human) inhibition. Q9UIF8. AlphaScreen BAZ2B-H3K14Ac peptide displacement. Potency, µM (top dose mostly 114 µM), for inactives: top-dose activity change, negative = inhibition, actives largely listed as inhibitors. hit rate 4.4% among 360,000; also: % is scaled to controls: 0 for no effect and ±100 for the full control effect; nearly all actives have a fitted effect of over 60% in size
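AlphaScreen luminescence quantifies BAZ2B engagement of H3K14Ac peptide; the protein and biotinylated peptide are both at 50 nM final, buffer PBS pH 7.4 with 0.01% Tween-20, all steps at room temperature.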
Sfp PPTase inh – Sfp phosphopantetheinyl transferase inhibition; hit rate 3.5% among 310,000; Biochemical Sfp PPTase activity, qHTS; Q9F4F7; Potency, µM, for the others: largest response in the series, negative = inhibition, most hits filed as inhibitors;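 also: the enzyme is Sfp with the accession as filed and its product quenches rhodamine fluorescence; 0% = enzyme reaction without inhibitor and -100% = no enzyme wells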
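Sfp 15 nM + cpd, 15 min RT; start w/ rhodamine-CoA 5 uM, BHQ-2-YbbR 12.5 uM (final); 50 mM Hepes pH 7.6, 10 mM MgCl2, 0.01% NP-40, 0.01% BSA; read 525/598 nm at 0 and 30 min.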
G9a inh – inhibitors of human histone lysine methyltransferase G9a. G9a H3K9 monomethylation, AlphaScreen, 2 h. Potency, µM (top dose mostly 102 µM), for the others: at the highest dose activity, negative = inhibition, most hits filed as inhibitors. Q96KQ7. hit rate 8.8% among 350,000; also: % is scaled to controls: 0 for no effect and ±100 for the full control effect; nearly all actives have a fitted effect of over 75% in size
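G9a (20 nM) was preincubated 15 min with compound, then reacted 2 h at room temperature with 500 nM biotin-H3K9 peptide and 20 µM SAM. Monomethyl-H3K9 detected by AlphaScreen using anti-H3K9me1 antibody.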
JMJD2A Tudor – blocks the human JMJD2A Tudor domain. Potency, µM (highest dose often 114 µM), without a hit: top-dose activity change, negative = inhibition, most hits filed as inhibitors. O75164. AlphaScreen JMJD2A-Tudor / H3K4me3 peptide binding. hit rate 4.4% among 390,000; also: % is scaled to controls: 0 for no effect and ±100 for the full control effect; nearly all actives have a fitted effect of over 50% in size
Target sequence (O75164 whole entry, looked up, the tested form may be a part): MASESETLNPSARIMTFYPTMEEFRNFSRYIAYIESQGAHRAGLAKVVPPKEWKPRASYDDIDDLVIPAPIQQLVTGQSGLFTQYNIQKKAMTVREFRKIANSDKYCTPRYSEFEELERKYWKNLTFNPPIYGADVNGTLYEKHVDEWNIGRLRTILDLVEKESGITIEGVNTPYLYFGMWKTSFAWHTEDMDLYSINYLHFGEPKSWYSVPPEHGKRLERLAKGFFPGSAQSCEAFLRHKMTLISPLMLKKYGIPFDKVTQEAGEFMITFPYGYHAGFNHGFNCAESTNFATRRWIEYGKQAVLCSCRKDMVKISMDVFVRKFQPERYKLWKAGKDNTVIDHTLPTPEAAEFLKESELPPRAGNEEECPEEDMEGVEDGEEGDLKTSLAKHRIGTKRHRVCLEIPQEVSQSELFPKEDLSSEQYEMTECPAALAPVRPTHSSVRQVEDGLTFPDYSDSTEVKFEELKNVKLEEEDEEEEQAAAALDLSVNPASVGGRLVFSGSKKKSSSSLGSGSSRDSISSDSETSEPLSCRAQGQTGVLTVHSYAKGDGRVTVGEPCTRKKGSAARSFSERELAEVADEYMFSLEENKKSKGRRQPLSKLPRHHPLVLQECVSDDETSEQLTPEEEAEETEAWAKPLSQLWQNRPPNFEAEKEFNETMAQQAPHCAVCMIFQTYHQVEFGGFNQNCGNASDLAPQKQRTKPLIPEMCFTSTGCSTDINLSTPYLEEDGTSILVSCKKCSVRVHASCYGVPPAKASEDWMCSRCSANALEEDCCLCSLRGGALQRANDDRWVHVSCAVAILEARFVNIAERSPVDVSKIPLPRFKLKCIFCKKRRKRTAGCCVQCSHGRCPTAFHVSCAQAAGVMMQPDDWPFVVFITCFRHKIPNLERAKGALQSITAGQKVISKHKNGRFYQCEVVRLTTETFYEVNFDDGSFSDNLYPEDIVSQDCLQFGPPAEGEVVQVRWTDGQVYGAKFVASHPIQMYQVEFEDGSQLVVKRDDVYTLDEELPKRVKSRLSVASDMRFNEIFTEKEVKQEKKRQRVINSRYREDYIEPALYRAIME
HP1b binding inh – blocks HP1-beta chromodomain binding to methylated histone tails; P83916; AlphaScreen HP1-beta / biotin-H3K9me3 peptide binding; Potency, µM (doses to about 114 µM), without a hit: at the highest dose activity change, negative = inhibition, actives largely listed as inhibitors; hit rate 0.56% among 390,000; AID 540317; also: nearly all actives have a fitted effect of over 70% in size
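HP1-beta protein (50 nM final) preincubated 30 min at room temperature with biotinylated H3(1-18)K9me3 peptide (50 nM) in PBS pH 7.4, 0.01% Tween-20, then compound added for 30 min. AlphaScreen streptavidin donor/nickel chelate acceptor beads (10 ug/mL final), 30 min dark, luminescence read.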
L3MBTL1 block – L3MBTL1 (human) inhibition. AID 485360. AlphaScreen L3MBTL1–H3K9me1 peptide binding. Q9Y468. Potency, µM (doses to about 57.1 µM), for inactives: at the highest dose activity, negative = inhibition, hits mostly inhibitors. hit rate 0.66% among 230,000; also: % is scaled to controls: 0 for no effect and ±100 for the full control effect; nearly all actives have a fitted effect of over 60% in size
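L3MBTL1 (50 nM) pre-complexed 30 min with biotinylated H3(1-15)K9me1 peptide (75 nM), then compounds added for 30 min at room temperature; AlphaScreen streptavidin donor/nickel chelate acceptor beads (10 ug/mL final) read after 30 min dark incubation.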
Numbers without * were called inactive; ? = inconclusive; · = no result shown; [ ] = another dose, or the depositor's remark. This is a sample that favours compounds with a hit; in the whole collection about 12% have one here. Calls follow the shape of the dose curve; as a rule, active = well fitted curve in the direction sought with a large enough effect; inconclusive = small, poorly fitted or top-dose-only effect, or another doubt; inactive = no such curve, though single readings can be large; an effect the other way counts as inactive or inconclusive. Potency is read from the fitted curve at half-maximal effect.

SMILES	BAZ2B block	Sfp PPTase inh	G9a inh	JMJD2A Tudor	HP1b binding inh	L3MBTL1 block
O=C(c1cccc(C(F)(F)F)c1)N1CCOC12CCN(c1ncc(C(F)(F)F)cc1Cl)CC2	-6.0%	10.7%	22.9%[59 µM]	5.4%	35.3%	·
Cc1ccc(Nc2nnc(SCC(=O)c3ccc(Br)s3)s2)c(C)c1	-27.0%	2.2%	11.2µM*	-18.2%	10.0%	-3.9%
c1ccc(-n2cnnc2SCc2cn3ccccc3n2)cc1	2.9%	-2.0%	50.1µM*	-6.4%	32.0%	-0.5%
CCCCCCCCCCCC(=O)OCC(O)C1OCC(O)C1O (configuration not stated)	·	11.3%	-0.2%[12.7 µM]	·	·	·
Cc1ccc(N2NC(C)(c3cccs3)NC2=S)cc1 (configuration not stated)	?	70.8µM*	8.91µM*	?	-22.9%	-5.8%
COc1cccc(OCCCCN2CC(C)OC(C)C2)c1 (configuration not stated)	?	-28.1%	10µM*	6.31µM*	?	·
O=C(O)CCCCCNS(=O)(=O)c1ccc2c3c(cccc13)C(=O)N2	-35.9%	-0.7%	79.4µM*	-2.1%	38.2%	-13.9%
CC(C)(C)NC(=O)COC(=O)CNC(=O)C1CCCCC1	·	·	·	6.9%[57.1 µM]	10.9%[57 µM]	·
Cc1cc(C)nc(SCC(=O)NC2=NC(=O)C(C)S2)n1 (configuration not stated)	10.8%	22.4µM*	17.8µM*	?	-5.0%	7.0%
CC(C)(C)OC(=O)N1CCC[C@H]1C(=O)OCC(=O)Nc1cc(S(C)(=O)=O)ccc1Cl	6.0%	·	-8.8%[12.7 µM]	-15.3%	27.1%	-6.5%
COc1ccc(-c2nc(-c3ccc4c(c3)OCO4)[nH]c2-c2ccc(OC)cc2)cc1	17.8µM*	15.4%	-47.1%[59 µM]	12.6µM*	?	?
O=C1NC(=O)[C@@H]2C3c4ccccc4C=CN3[C@H](C(=O)c3cccs3)[C@H]12 (some centres not stated)	-5.6%	79.4µM*	10µM*	·	·	-1.2%
Cc1ccc2c(=O)cc(CSc3ccccc3)[nH]c2c1C	8.0%	·	20.4%[59 µM]	-14.9%	17.5%[57 µM]	·
COc1ccc(/C=C/C(=O)NC(=S)NNC(=O)c2cccnc2)cc1	1.7%	21.0%	?	-17.0%	10.0%	14.1%
CC1(C)CCC(C)(C)NC(=S)N1	0.3%	1.1%	8.5%[59 µM]	0.7%	27.1%	3.9%
CCOc1ccc(CCN2C(=O)C(=O)N([C@@H](Cc3ccc(O)cc3)CN3CCC[C@@H]3CN3C(=O)C(=O)NC[C@@H]3Cc3ccccc3)C[C@@H]2Cc2ccccc2)cc1	·	·	·	-26.6%	4.4%	·
CCCS(=O)(=O)c1nc(S(=O)(=O)c2ccc(C)cc2)c(N(C)Cc2ccccc2)s1	-2.6%	·	-34.2%[59 µM]	0.0%	32.7%	·
CC1=NN(c2ccccc2)C(=O)C1/C=C1\NC(=S)NC1=O (configuration not stated)	?	-3.2%	?	56.2µM*	?	·
CCn1c(C2CC(=O)N(c3cc(C)cc(C)c3)C2)nc2ccccc21 (configuration not stated)	15.4%	6.0%	-35.1%	-13.9%	18.5%	0.6%
C[C@H](CO)N1C[C@H](C)[C@@H](CN(C)CC2CCCCC2)Oc2c(NC(=O)CCC(F)(F)F)cccc2C1=O	·	·	·	-31.4%	28.9%	-3.4%
O=C(CCc1nnc2ccc(NCc3ccco3)nn12)Nc1ccccn1	50.1µM*	8.3%	?	11.3%	32.3%	·
Cc1cc(C(=O)CN2C(=O)NC(CC(C)C)C2=O)c(C)n1-c1ccccc1F (configuration not stated)	?	2.9%	50.1µM*	-10.1%[57.1 µM]	38.1%	·
CCC1CN(C(=O)N2CCC(C(=O)NCc3ccc(C)o3)CC2)c2cc(C)ccc2O1 (configuration not stated)	-22.9%	-13.0%	44.7µM*	-26.4%	22.1%	·
